{
  "source": "PubChem BioAssay AID1508633",
  "about": "(National Center for Advancing Translational Sciences (NCATS), 2021)",
  "system": "zebrafish ABCB5 (Abcb5) multidrug transporter",
  "test": "qHTS for characterization and localization of zebrafish homologs of the human ABCB1 multidrug transporter: ABCB5 transfected cells",
  "settings": "CellTiter-Glo luminescence viability, 72 h; series mostly up to 46.1 µM",
  "method_in_brief": "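Empty-vector, P-gp-overexpressing MDR-19 and zebrafish abcb4- or abcb5-transfected cells were exposed to ~90 P-gp substrates at varying concentrations for 72 h at 37C. Viability was read by CellTiter-Glo luminescence; cytotoxic meant inhibitory curve class, >50% maximal response and AC50 < 10 uM.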",
  "note": "Records with an inconclusive call do not appear. Activity calls are given as the source filed them. The call rests on the fitted dose curve; in most records, active means well fitted inhibition curve with a large enough effect; inconclusive means small, poorly fitted or top-dose-only effect; inactive means no such curve, though single readings can be large or run the other way.",
  "data": [
    {"smiles": "C[C@@]12O[C@@H](C[C@]1(O)CO)n1c3ccccc3c3c4c(c5c6ccccc6n2c5c31)CNC4=O", "values": [
      {"measurement": "Potency", "result": "5.26 µM (active)"}
    ]},
    {"smiles": "COc1cc2ncn(-c3cc(OCc4ccccc4C(F)(F)F)c(C(N)=O)s3)c2cc1OC", "values": [
      {"measurement": "Potency", "result": "6.79 µM (active)"}
    ]},
    {"smiles": "CC1(C)CC(NC(=O)C(=O)Nc2ccc(Br)cc2)CC(C)(C)N1", "values": [
      {"measurement": "Potency", "result": "inactive"}
    ]},
    {"smiles": "CN(C)CCN(C)C(=O)c1ccc(NC(=O)Nc2ccc(-c3nc(N4CCOCC4)c4ccn(CC(F)(F)F)c4n3)cc2)cc1", "values": [
      {"measurement": "Potency", "result": "2.35 µM (active)"}
    ]},
    {"smiles": "CC(C)C[C@H](NC(=O)[C@@H](NC(=O)c1cccc(-c2ccccc2)n1)[C@@H](C)O)B(O)O", "values": [
      {"measurement": "Potency", "result": "0.118 µM (active)"}
    ]},
    {"smiles": "C[C@@H](Oc1cc(-n2cnc3ccc(CN4CCN(C)CC4)cc32)sc1C(N)=O)c1ccccc1C(F)(F)F", "values": [
      {"measurement": "Potency", "result": "4.18 µM (active)"}
    ]},
    {"smiles": "Cc1ccc(-c2ncn(-c3ccc(Nc4nccc(-c5cccc(N6CCOCC6)c5)n4)cc3)n2)cn1", "values": [
      {"measurement": "Potency", "result": "5.9 µM (active)"}
    ]},
    {"smiles": "Cc1cc(Nc2cc(NC(=O)c3c(Cl)cccc3Cl)ccn2)nc(N)n1", "values": [
      {"measurement": "Potency", "result": "7.43 µM (active)"}
    ]},
    {"smiles": "C#CCN(Cc1cc2c(=O)n(C)c(CN3CCN(C)CC3)nc2cc1Cl)c1ccc(C(=O)NCc2cccnc2)cc1", "values": [
      {"measurement": "Potency", "result": "inactive"}
    ]},
    {"smiles": "COc1cc2c(NC3CCN(C(C)C)CC3)nc(N3CCCN(C)CC3)nc2cc1OCCOCCN(C)C", "values": [
      {"measurement": "Potency", "result": "inactive"}
    ]},
    {"smiles": "COc1cc(N2CCC(O)CC2)ccc1Nc1nc(Nc2ccccc2S(=O)(=O)C(C)C)c2[nH]cnc2n1", "values": [
      {"measurement": "Potency", "result": "inactive"}
    ]}
  ]
}
